Here are results for 36 compounds from PubChem BioAssay AID651899 (Broad Institute, 2012).

Entries with a potency or affinity are not part of this list. The source made the active and inactive calls. The rule behind the calls is not given here.

The test is described as follows: cytotoxicity in HEK293 cells, dose response, cytotoxicity control, cell-based, plate reader, cherry-pick (AID 651899).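 Note: cells exposed to compound for 48 hours.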 The conditions noted are these: series mostly up to 26 µM.
As to `O=C(C[C@H]1C[C@H]2c3cc(NC(=O)c4cccnc4)ccc3O[C@H]2[C@H](CO)O1)NCc1ccccn1`, the outcome was inactive.

On to `COc1cc(-c2n[nH]c(=S)n2-c2cccc(C(F)(F)F)c2)cc(OC)c1OC`, for which the outcome was inactive.

`O=C(C1CCCN(S(=O)(=O)c2cccnc2)C1)N1CCn2c1nc1ccccc12` (stereo unspecified): the result was inactive.

Take `O=C(c1ccncc1)N1CC[C@@H]2[C@H]1c1cc(Br)ccc1N[C@@H]2CO`: the outcome was inactive.

With `Cc1cccc(C(=O)NC2CCN(CC(=O)Nc3ccccc3Cl)CC2)c1`, the outcome was inactive.

With `Cc1ccc(-n2ncc3c2CC(C)(C)CC3NC(=O)CCc2cccnc2)cc1` (stereo unspecified), the result was inactive.

For `COCCNC(=O)C[C@@H]1CC[C@@H]2[C@H](COc3ccc(NC(=O)Nc4cccc(F)c4)cc3C(=O)N2C)O1`, the call was inactive.

As for `O=C(Nc1ccc(F)c(Cl)c1)C1CCCN(c2cnccn2)C1` (stereo unspecified), the compound was called inactive.

Turning to `CC(=O)O[C@]1(C(C)=O)CC[C@H]2[C@@H]3C=C(C)C4=CC(=O)CC[C@]4(C)[C@H]3CC[C@@]21C`, the call was inactive.

For the compound `O=C(Nc1ccc(NS(=O)(=O)c2ccccc2)cc1)c1cccnc1`, the compound was classed as inactive.

Consider `COCCNC(=O)C[C@@H]1CC[C@@H]2[C@@H](COc3ccc(NC(=O)Nc4cccc(F)c4)cc3C(=O)N2C)O1`, for which the call was inactive.

As for `O=C1CCCc2c1cc(C(=O)NCCCN1CCOCC1)c(=O)n2-c1ccc(Cl)cc1`, the compound was classed as inactive.

`O=C(C[C@@H]1C[C@@H]2c3cc(NC(=O)c4cccnc4)ccc3O[C@@H]2[C@@H](CO)O1)NCc1cccc(F)c1`: the call was inactive.

On to `CC1Cc2nc(SCC(=O)N3CCOCC3)n(-c3ccccc3)c(=O)c2S1` (stereo unspecified), for which the call was inactive.

For `O=C(c1ccc(S(=O)(=O)Nc2ccccc2F)cc1)N1CCN(c2ccccc2O)CC1`, the call was inactive.

For the compound `CC(=O)c1ccc(NC(=O)C2CC(=O)N(Cc3ccccc3)C2)cc1` (stereo unspecified), the compound was called inactive.

Take `CCOC(=O)C1CCN(C(=O)Nc2ccc3snnc3c2)CC1`: the compound was classed as inactive.

Regarding `COc1ccccc1-c1cc(C(F)(F)F)nc(S(=O)(=O)CCCC(=O)O)n1`, the compound was called inactive.

Take `CC(=O)c1ccc(C(=O)N2CCCC(CCC(=O)N(C)CCc3ccccn3)C2)s1` (stereo unspecified): the result was inactive.

For `O=C(CSc1nc2c(c(=O)n1-c1ccccc1)SCC2)N1CCN(c2ccccc2)CC1`, the result was inactive.

With `COC(=O)c1sc(N)c(C(=O)OC)c1CSc1nnc(-c2ccccc2Cl)n1C`, the outcome was inactive.

`COc1ccc(-c2cc(NC=O)c3ncc(-c4cccc(C(=O)N(C)C)c4)n3c2)cn1`: the compound was called inactive.

Regarding `COC(=O)c1c(C(=O)OC)c(-c2cccc(F)c2)n2c1CS(=O)C2` (stereo unspecified), the call was inactive.

With `COC(=O)C[C@@H]1CC[C@@H]2[C@H](COC[C@@H](O)CN2C(=O)Nc2cccc(F)c2)O1`, the result was inactive.

Take `CCN(CC)c1ccc2cc(C(=O)c3cccs3)c(=O)oc2c1`: the result was inactive.

With `CC(C)(C)c1cc(C(=O)Nc2cccnc2)cc(C(=O)Nc2cccnc2)c1`, the call was inactive.

Take `CCn1c(=O)c(=O)n(CC)c2cc(S(=O)(=O)Nc3cc(C)ccc3C)ccc21`: the call was inactive.

Regarding `CCOC(=O)c1c(C)[n+](-c2ccc(C)cc2)c(CC)c2cc(OC)c(OC)cc12`, the result was inactive.

On to `CN1c2ccc(-c3cccc(F)c3)cc2[C@H]2[C@H](CCN2C(=O)c2ccncc2)[C@@H]1CO`, for which the call was inactive.

For `N#Cc1ccc(-c2ccc3c(c2)[C@@H]2[C@@H](CCN2C(=O)c2ccc(F)cc2)[C@@H](CO)N3)cc1`, the outcome was inactive.

In the case of `COc1ccc(NC2c3ccccc3C(=O)N2c2cccnc2)cc1Cl` (stereo unspecified), the call was inactive.

Turning to `Cc1ccc(-c2nn(CCC(=O)Nc3cccnc3)c(=O)c3ccccc23)cc1`, the outcome was inactive.

As for `Cc1ccc(NCc2nnc(SCC(=O)N3CCc4ccccc43)n2C)cc1`, the outcome was inactive.

For `O=C(Nc1ccc2snnc2c1)N1CCN(c2ccccc2)CC1`, the result was inactive.

For `COc1ccc(C2c3c(oc4ccc(Cl)cc4c3=O)C(=O)N2CCN2CCOCC2)cc1` (stereo unspecified), the outcome was inactive.

Take `CC(=O)c1ccc(C(=O)N2CCCC(Nc3ccccc3)C2)s1` (stereo unspecified): the compound was called inactive.
